Compound activity as filed in PubChem.
D2 antag: antagonizes the human D2 dopamine receptor; P14416; AID 485344; actives 2% (n = 340,000); HEK293 TREx D2 cells, calcium flux, dopamine EC80; inhibition, % at 10 µM; in the data active = inhibition above about 30%; inactive = below that, where a call was filed; also: 0% is about no effect
Target sequence (P14416 whole entry, looked up): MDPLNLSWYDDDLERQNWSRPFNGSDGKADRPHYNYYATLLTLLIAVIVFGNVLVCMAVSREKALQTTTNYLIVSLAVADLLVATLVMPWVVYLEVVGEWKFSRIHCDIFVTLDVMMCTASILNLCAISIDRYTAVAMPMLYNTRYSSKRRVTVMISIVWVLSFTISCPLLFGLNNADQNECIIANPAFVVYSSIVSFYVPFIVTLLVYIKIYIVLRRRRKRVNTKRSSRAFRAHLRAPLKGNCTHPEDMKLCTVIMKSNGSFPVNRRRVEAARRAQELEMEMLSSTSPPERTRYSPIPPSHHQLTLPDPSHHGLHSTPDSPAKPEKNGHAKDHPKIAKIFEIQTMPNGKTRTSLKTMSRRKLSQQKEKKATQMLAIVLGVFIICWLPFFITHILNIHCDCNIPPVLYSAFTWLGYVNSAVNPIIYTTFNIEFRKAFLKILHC
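Compounds are added to dye-loaded, induced HEK293 T-REx cells coupled to calcium release via D2; after a 3 min kinetic read an EC80 dopamine stimulus is given and fluorescence is recorded for 3 more min.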
D2 PAM-1: D2 dopamine receptor (human) potentiation; HEK293 T-REx D2, calcium flux, EC20 dopamine potentiation; potentiation, % at 10 µM; actives 0.34% (n = 340,000);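 active = potentiation over 3 SD above the plate norm, cut at about 30% in these data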; also: 0% is about no effect
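Using a no-wash calcium dye in inducible, force-coupled HEK293 Trex cells expressing D2, we tracked fluorescence each second for 180 s after compound, then for 180 s after EC20 dopamine to detect augmented signalling.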
D2 ag-1: human D2 receptor agonism in beta-arrestin assay | AID 624465 | DiscoveRx PathHunter D2 beta-arrestin, luminescence, 90 min; 100% = 57 uM dopamine signal | activation, % (no concentration beside the values) | actives 0.084% (n = 360,000) | P14416; in the data active = activation above about 40%; inconclusive = between about 15% and that limit
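DiscoveRx PathHunter D2 beta-arrestin cells (2,100/well) attached overnight, then compound-stimulated 90 min at 37 C in HBSS/10 mM HEPES/0.1% Tween-20 buffer; beta-galactosidase complementation read by luminescence after 1 h at ambient temperature. Dopamine 57 uM final (EC100) as control.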
D2 PAM-2: human D2 receptor positive allosteric modulation; actives 0.23% (n = 360,000); potentiation, % (no concentration beside the values); AID 624464; DiscoveRx D2 beta-arrestin cells, luminescence, 90 min; 100% = 57 uM dopamine signal; P14416; in the data active = potentiation above about 50%; inconclusive = mostly about 30% to 49%
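PathHunter D2 cells, attached overnight at 37 deg C, received compound in DMSO plus dopamine at EC20 (50 nM final) for 90 min at 37 deg C. Beta-arrestin recruitment was read as luminescence after 1 h with detection reagent at ambient temperature.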
D2 ag-2: activates the human D2 dopamine receptor | activation, % at 2 µM | HEK293 T-REx D2 cells, calcium flux agonist mode | AID 485358 | P14416 | actives 0.53% (n = 340,000);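 active = activation over 3 SD above normal in the single-dose calcium agonist read, cut at about 30% in these data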; also: 0% is about no effect
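HEK293 Trex D2 cells, tetracycline-induced, o/n 30 C 5% CO2; no-wash Ca dye, RT 30–90 min; 10-cycle baseline, 23 nl cpd added, kinetic Ca read 180 s; agonist hits = positive Ca response.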
Numbers without * were called inactive; ? = inconclusive; / = no result shown. Rows were chosen to be rich in hits. Some 2.4% of all compounds tested hit in one or more screens of this group.

SMILES | D2 antag | D2 PAM-1 | D2 ag-1 | D2 PAM-2 | D2 ag-2
CCCN1C(=O)/C(=C/c2ccc(N3CCCC3)c(C)c2)NC1=S | / | / | -2.8 | -8.9 | /
COc1ccc(CNc2nc(NCc3ccc(OC)cc3)n(C(=O)c3ccncc3)n2)cc1 | 2.8 | 7.8 | -1.6 | -9.7 | 1.3
Cc1ccc(CSc2nc3ccccc3c(=O)n2C)cc1 | 33.6* | 0.8 | -1.0 | -6.0 | 2.0
O=C(c1ccc2c(c1)[nH]c(=S)n1c3ccccc3nc21)N1CCN(c2ncccn2)CC1 | -28.3 | 15.5 | -4.3 | -4.9 | -2.0
CC(=O)c1coc2ccc(OCCN3CCCCC3)cc12 | 41.8* | -23.5 | -0.2 | -21.6 | 0.4
Cc1cc(Cl)ccc1NC(=O)C1CCN(S(=O)(=O)c2ccc3[nH]c(=O)ccc3c2)CC1 | / | 10.4 | / | / | /
Cc1cccc(C)c1NC(=O)N1C2CCCC1CC(NC(=O)C(C)(C)C)C2 (stereo unspecified) | 37.5* | 13.9 | 0.1 | -6.1 | 0.2
O=C(CCC1N=C2c3ccccc3N=C(SCc3ccccc3Cl)N2C1=O)N1CCN(c2ccccc2)CC1 (stereo unspecified) | / | -1.1 | / | / | -1.4
COc1ccc(-c2ccc3c(c2)c(C#Cc2ccsc2)c(-c2cc(OC)cc(OC)c2)n3C)cc1 | / | / | 3.2 | -10.0 | /
N#Cc1c(-c2cccs2)cc(-c2cccnc2)nc1N | 48.7* | -2.1 | -0.4 | -1.3 | 0.2
CCCN1C(=O)/C(=C/c2ccc(C)s2)NC1=S | 31.4* | -10.3 | -1.7 | -1.7 | 0.4
CCOCCCNc1nc2ccccc2n2c(CC)nnc12 | / | 0.1 | / | / | 0.0
CC1=C(C)CC(C(=O)N2CCN(Cc3ccccc3)CC2)C(C(=O)O)C1 (stereo unspecified) | 0.3 | 30.2* | -3.6 | -22.6 | 4.1
Cc1[nH]c2ccccc2c1CCNC(=O)c1ccc2c(c1[N+](=O)[O-])C(=O)c1ccccc1C2=O | -5.4 | -9.2 | ? | 93.1* | -0.2
Cc1ccc(N2CCN(CC(O)COc3ccccc3)CC2)cc1 (stereo unspecified) | 38.9* | -22.0 | 3.6 | -23.0 | 0.2
CCN(CC)CC(O)COc1ccccc1C(=O)CCc1ccccc1 (stereo unspecified) | -16.1 | -16.4 | 1.2 | -18.9 | 0.4
Cc1cccc(NC(=O)c2c(C)nc3ccccn23)c1 | 40.1* | 0.1 | -2.1 | -2.9 | 0.2
COc1ccccc1N1CCN(C(=O)c2cc3c(s2)CCCCC3)CC1 | / | / | 2.6 | 4.4 | /
COc1c(C)cc(S(=O)(=O)NCCc2c(C)[nH]c3ccccc23)c(C)c1C | / | -3.3 | / | / | 0.5
CSc1ccc(CN2CCC(CO)(CCOc3ccccc3)CC2)cc1 | 50.5* | -17.7 | 1.2 | -81.9 | 1.1
Cc1ccc(C(=O)NCC(c2cccs2)S(=O)(=O)c2cccs2)cc1 (stereo unspecified) | / | -4.2 | / | / | 0.4
O=C(c1ccccc1F)N1CCN(Cc2ccccc2F)CC1 | -7.9 | 4.1 | -6.8 | -16.2 | 0.4
CN(C)CCNC(=O)c1cc2c(=O)n(C)c3ccccc3c2n1C | 8.9 | 32.6* | 1.6 | -2.6 | 1.6
Cc1ccc(Cl)cc1N1CCN(C(=O)CSc2nnc3n2C(C)(C)Cc2ccccc2-3)CC1 | -11.6 | 30.5* | 1.5 | 6.5 | -0.4
O=C(N1CCCCCC1)N1CCN(S(=O)(=O)c2ccccc2)CC1 | 15.3 | 2.9 | 0.6 | -1.6 | 0.9
SMILES | D2 antag | D2 PAM-1 | D2 ag-1 | D2 PAM-2 | D2 ag-2
CCOc1ccc(/C=N/NC(=O)C(OC)c2ccccc2)cc1 (stereo unspecified) | 0.3 | 5.1 | 1.0 | 4.5 | 0.3
CCCN1CNC(=S)N(c2ccc(C(=O)OCC)cc2)C1 | -1.1 | -3.6 | -2.7 | 3.4 | -0.3
Cc1ccc(NC(=O)CSc2ncc3c(n2)-c2ccccc2N(Cc2cccc(F)c2)S3(=O)=O)cc1F | / | -13.7 | / | / | 0.6
CC1(C(=O)NS(=O)(=O)c2ccc3c(c2)CCO3)CCN1C(=O)COc1ccc(Cl)cc1 (stereo unspecified) | / | / | 8.8 | -1.5 | /
COc1ccc(C(=O)Nc2ccccc2N2CCOCC2)cc1[N+](=O)[O-] | 1.1 | 9.7 | -1.6 | -9.9 | 1.7
CC(C)CN(CCCNC(=O)CC1Oc2ccccc2NC1=O)CC(C)C (stereo unspecified) | 21.8 | -6.4 | 2.5 | 3.9 | 0.1
O=C(CC[C@H]1O[C@@H](n2cnc3c(NC(=O)c4ccccc4)ncnc32)[C@H](O)[C@@H]1O)NCC1CCN(Cc2ccccc2)CC1 | / | / | -0.6 | -3.7 | /
Cc1ccc2nc(SCC(=O)Nc3cccc(Cl)c3)nc(=O)n2c1 | -13.6 | -6.3 | 2.6 | -6.1 | 0.6
O=C(C[n+]1cccc(CNC(=O)c2ccc(OC(F)F)cc2)c1)Nc1cccc(C(F)(F)F)c1 | 44.8* | -27.8 | -3.7 | -50.7 | -0.8
CCCN1CCC(NC(=O)Nc2cc(Cl)ccc2OC)CC1 | 84.9* | -39.1 | -18.8 | 3.7 | 0.7
O=C1CC(N2CCN(c3cccc(C(F)(F)F)c3)CC2)C(=O)N1c1ccccc1F (stereo unspecified) | 32.7* | 0.8 | 0.3 | -15.2 | -1.4
C[C@H](NC(=O)c1nc[nH]c1C(=O)N[C@@H](C)c1ccccc1)c1ccccc1 | -2.8 | 19.2 | -2.5 | -3.6 | 0.2
FC(F)(F)c1cnc2c(-c3ccccc3)n[nH]c2c1 | -0.1 | 19.3 | -3.7 | -6.3 | 2.1
O=C(CCN1C(=O)CSc2ccccc21)Nc1ccc(OC(F)(F)F)cc1 | 51.4* | -16.7 | -1.1 | -4.3 | 0.2
Cc1ccc(S(=O)(=O)N(C)C)cc1NC(=S)Nc1ccc2[nH]c(=O)[nH]c2c1 | 48.9* | -13.9 | -1.8 | -23.6 | 1.4
CCN(CC)c1ccc(/C=C(/C#N)C(=O)NCc2ccccc2)o1 | 9.8 | -15.7 | -3.4 | -36.3 | 42.6*
COc1cc2[nH]c(C(=O)Nc3ccc(F)cc3)cc2c(OC)c1OC | 89.0* | -20.0 | / | / | -0.5
CN(CC1CCN(CCc2cccc(C(F)(F)F)c2)CC1)C(=O)c1ccc(F)cc1 | 58.3* | -19.5 | 5.3 | -25.7 | -0.3
CCOC(=O)c1sc2ccccc2c1S(=O)(=O)Nc1ccc(OC)c(Cl)c1 | / | 11.6 | / | / | 0.2
CNCCC=C1c2ccccc2C=Cc2ccccc21 | / | / | -8.2 | -34.1 | /
COCCNC(=O)c1c[nH]c2ccc(S(=O)(=O)N3CCc4ccccc43)cc2c1=O | -3.9 | 7.6 | -0.9 | 16.5 | -0.6
Cc1ccc(OCC(O)CN2CCN(c3ccc(C)cc3)CC2)cc1 (stereo unspecified) | 53.2* | -24.1 | -2.5 | -2.0 | -0.3
Cc1ccc(SCC(=O)NCc2ccco2)cc1 | 19.3 | 3.5 | -2.9 | -1.2 | 1.5
CC(=O)N1c2ccc(S(=O)(=O)N(C)CC(=O)NC3CCCCC3C)cc2CC1C (stereo unspecified) | 5.4 | 42.3* | 5.9 | -4.9 | 0.1
